Experimental data taken from PMC8384837, “Expanding the binding specificity for RNA recognition by a PUF domain”.

What was measured:
Experiment in all cases: yeast three-hybrid, YBZ-1, SC-Leu-His + 0.5 mM 3-AT, 4 days
Conditions in all cases: tags: N-Gal4 AD-HA kept; label: inside an RPR1-promoter hybrid RNA with tandem MS2 sites; ssRNA
PUM1 PUF domain R3-FRM = PUM1 PUF domain R3-FRM (Homo sapiens, UniProt Q14671 828-1176, C935F;Q939M)
Outline: (§1)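 Pumilio-1 PUF domain libraries, randomized (NNK) at the three base-contacting residues of each repeat, were co-expressed with matching RNA elements from a centromeric plasmid in strain YBZ-1 (LexA–MS2 coat fusion, HIS3 reporter). Transformants were plated on SC-Leu (input) and SC-Leu-His + 0.5 mM 3-AT (selection) for four days, and repeat regions were PCR-amplified and Illumina-sequenced. The interaction score is the log2 change in variant frequency from input to selection, with pseudocount 1 where absent.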

PUM1 PUF domain R3-RQW = PUM1 PUF domain R3-RQW (Homo sapiens, UniProt Q14671 828-1176, C935R;R936Q;Q939W)
Outline: as §1

PUM1 PUF domain R5-SGG = PUM1 PUF domain R5-SGG (Homo sapiens, UniProt Q14671 828-1176, C1007S;R1008G;Q1011G)
Outline: as §1

PUM1 PUF domain R5-FRL = PUM1 PUF domain R5-FRL (Homo sapiens, UniProt Q14671 828-1176, C1007F;Q1011L)
Outline: as §1

PUM1 PUF domain R4-PHC = PUM1 PUF domain R4-PHC (Homo sapiens, UniProt Q14671 828-1176, N971P;Q975C)
Outline: as §1

PUM1 PUF domain R1-RVM = PUM1 PUF domain R1-RVM (Homo sapiens, UniProt Q14671 828-1176, S863R;R864V;Q867M)
Outline: as §1

PUM1 PUF domain R1-RCV = PUM1 PUF domain R1-RCV (Homo sapiens, UniProt Q14671 828-1176, S863R;R864C;Q867V)
Outline: as §1

PUM1 PUF domain R1-KLE = PUM1 PUF domain R1-KLE (Homo sapiens, UniProt Q14671 828-1176, S863K;R864L;Q867E)
Outline: as §1

PUM1 PUF domain R6-HFL = molecular target: T1, PUM1 PUF domain R6-HFL (Homo sapiens, UniProt Q14671 828-1176, N1043H;Y1044F;Q1047L)
T1 sequence: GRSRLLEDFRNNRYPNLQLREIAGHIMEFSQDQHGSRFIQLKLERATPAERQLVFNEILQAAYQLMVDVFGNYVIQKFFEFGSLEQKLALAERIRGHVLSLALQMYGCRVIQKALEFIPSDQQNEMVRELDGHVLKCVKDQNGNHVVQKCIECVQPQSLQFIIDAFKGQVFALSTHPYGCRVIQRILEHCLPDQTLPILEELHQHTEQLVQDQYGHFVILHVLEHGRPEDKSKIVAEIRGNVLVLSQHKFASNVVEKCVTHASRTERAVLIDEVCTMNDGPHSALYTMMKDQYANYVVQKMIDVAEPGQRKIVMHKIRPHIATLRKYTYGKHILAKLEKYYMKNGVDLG
Outline: as §1

PUM1 PUF domain R5-RQL = PUM1 PUF domain R5-RQL (Homo sapiens, UniProt Q14671 828-1176, C1007R;R1008Q;Q1011L)
Outline: as §1

**Q.** How did the binding signal (PUM1 PUF domain R3-FRM) turn out when “GGCUAGAACUAGUGGAUCCCCCGGCGCCCGGCGGCUCGAGCCCGGGUAAGUGUAAUUAGUCUGCAUGCCGCCGGGCGCCAUGCCUGCAGGUCGACUCUAGAAAACAUG” was run?
**A.** 0.74 log2 enrichment (interaction score)

**Q.** And the binding signal (PUM1 PUF domain R3-RQW)?
**A.** 2.52 log2 enrichment (interaction score)

**Q.** For “GGCUAGAACUAGUGGAUCCCCCGGCGCCCGGCGGCUCGAGCCCGGGUAAGUGUGAAUAGUCUGCAUGCCGCCGGGCGCCAUGCCUGCAGGUCGACUCUAGAAAACAUG”, which binding signal (PUM1 PUF domain R5-SGG) is on record?
**A.** 3.53 log2 enrichment (interaction score)

**Q.** What about the binding signal (PUM1 PUF domain R5-FRL) of the same sequence?
**A.** 0.24 log2 enrichment (interaction score)

**Q.** With “GGCUAGAACUAGUGGAUCCCCCGGCGCCCGGCGGCUCGAGCCCGGGUAAGUGUACAUAGUCUGCAUGCCGCCGGGCGCCAUGCCUGCAGGUCGACUCUAGAAAACAUG” as the sequence, how does the binding signal (PUM1 PUF domain R4-PHC) read?
**A.** 3.16 log2 enrichment (interaction score)

**Q.** For “GGCUAGAACUAGUGGAUCCCCCGGCGCCCGGCGGCUCGAGCCCGGGUAAGUGUAAAUGGUCUGCAUGCCGCCGGGCGCCAUGCCUGCAGGUCGACUCUAGAAAACAUG”, which binding signal (PUM1 PUF domain R1-RVM) is on record?
**A.** 1.04 log2 enrichment (interaction score)

**Q.** With “GGCUAGAACUAGUGGAUCCCCCGGCGCCCGGCGGCUCGAGCCCGGGUAAGUGUAUAUAGUCUGCAUGCCGCCGGGCGCCAUGCCUGCAGGUCGACUCUAGAAAACAUG” as the sequence, how does the binding signal (PUM1 PUF domain R4-PHC) read?
**A.** 4.13 log2 enrichment (interaction score)

**Q.** With “GGCUAGAACUAGUGGAUCCCCCGGCGCCCGGCGGCUCGAGCCCGGGUAAGUGUAAAUCGUCUGCAUGCCGCCGGGCGCCAUGCCUGCAGGUCGACUCUAGAAAACAUG” as the sequence, how does the binding signal (PUM1 PUF domain R1-RVM) read?
**A.** 3.24 log2 enrichment (interaction score)

**Q.** And the binding signal (PUM1 PUF domain R1-RCV)?
**A.** 3.67 log2 enrichment (interaction score)

**Q.** What about the binding signal (PUM1 PUF domain R1-KLE) of the same sequence?
**A.** 3.36 log2 enrichment (interaction score)

**Q.** Which results are given for “GGCUAGAACUAGUGGAUCCCCCGGCGCCCGGCGGCUCGAGCCCGGGUAAGUGUAAAUAGUCUGCAUGCCGCCGGGCGCCAUGCCUGCAGGUCGACUCUAGAAAACAUG”?
**A.** binding signal (PUM1 PUF domain R6-HFL): 2.57 log2 enrichment (interaction score); binding signal (PUM1 PUF domain R5-FRL): 1.49 log2 enrichment (interaction score)

**Q.** How did the binding signal (PUM1 PUF domain R1-RVM) turn out when “GGCUAGAACUAGUGGAUCCCCCGGCGCCCGGCGGCUCGAGCCCGGGUAAGUGUAAAUUGUCUGCAUGCCGCCGGGCGCCAUGCCUGCAGGUCGACUCUAGAAAACAUG” was run?
**A.** 2.87 log2 enrichment (interaction score)

**Q.** What about the binding signal (PUM1 PUF domain R1-RCV) of the same sequence?
**A.** 1.82 log2 enrichment (interaction score)

**Q.** What about the binding signal (PUM1 PUF domain R1-KLE) of the same sequence?
**A.** 4.05 log2 enrichment (interaction score)

**Q.** With “GGCUAGAACUAGUGGAUCCCCCGGCGCCCGGCGGCUCGAGCCCGGGUAAGUGUAAGUAGUCUGCAUGCCGCCGGGCGCCAUGCCUGCAGGUCGACUCUAGAAAACAUG” as the sequence, how does the binding signal (PUM1 PUF domain R3-FRM) read?
**A.** 5.33 log2 enrichment (interaction score)

**Q.** “GGCUAGAACUAGUGGAUCCCCCGGCGCCCGGCGGCUCGAGCCCGGGUAAGUGUCAAUAGUCUGCAUGCCGCCGGGCGCCAUGCCUGCAGGUCGACUCUAGAAAACAUG” was tested. Which binding signal (PUM1 PUF domain R5-RQL) did it give?
**A.** 2.74 log2 enrichment (interaction score)

**Q.** And the binding signal (PUM1 PUF domain R5-FRL)?
**A.** 2.63 log2 enrichment (interaction score)

**Q.** With “GGCUAGAACUAGUGGAUCCCCCGGCGCCCGGCGGCUCGAGCCCGGGUAAGUGUUAAUAGUCUGCAUGCCGCCGGGCGCCAUGCCUGCAGGUCGACUCUAGAAAACAUG” as the sequence, how does the binding signal (PUM1 PUF domain R5-FRL) read?
**A.** 1.67 log2 enrichment (interaction score)
